From PubChem BioAssay AID1053173 (Broad Institute, 2014)
In all, about 1,500 compounds went through this assay and about 390 (26%) were called active. The rule behind the calls is not given here. Not all results are given here. Potency and affinity values are given separately.

Molecular target: Histone-lysine N-methyltransferase NSD2 (Homo sapiens) (UniProt O96028)
Test: NSD2 methyltransferase inhibitors, dose response, biochemical, AlphaScreen, cherry-picked samples (AID 1053173);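 note: 0% = neutral control wells and -100% = positive control wells on each plate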
Details: NSD2 H4 peptide methylation, 120 min; series mostly up to 10 µM; activity change, negative = inhibition: at the top concentration

Chain of Histone-lysine N-methyltransferase NSD2 (Homo sapiens) (O96028 whole entry, looked up): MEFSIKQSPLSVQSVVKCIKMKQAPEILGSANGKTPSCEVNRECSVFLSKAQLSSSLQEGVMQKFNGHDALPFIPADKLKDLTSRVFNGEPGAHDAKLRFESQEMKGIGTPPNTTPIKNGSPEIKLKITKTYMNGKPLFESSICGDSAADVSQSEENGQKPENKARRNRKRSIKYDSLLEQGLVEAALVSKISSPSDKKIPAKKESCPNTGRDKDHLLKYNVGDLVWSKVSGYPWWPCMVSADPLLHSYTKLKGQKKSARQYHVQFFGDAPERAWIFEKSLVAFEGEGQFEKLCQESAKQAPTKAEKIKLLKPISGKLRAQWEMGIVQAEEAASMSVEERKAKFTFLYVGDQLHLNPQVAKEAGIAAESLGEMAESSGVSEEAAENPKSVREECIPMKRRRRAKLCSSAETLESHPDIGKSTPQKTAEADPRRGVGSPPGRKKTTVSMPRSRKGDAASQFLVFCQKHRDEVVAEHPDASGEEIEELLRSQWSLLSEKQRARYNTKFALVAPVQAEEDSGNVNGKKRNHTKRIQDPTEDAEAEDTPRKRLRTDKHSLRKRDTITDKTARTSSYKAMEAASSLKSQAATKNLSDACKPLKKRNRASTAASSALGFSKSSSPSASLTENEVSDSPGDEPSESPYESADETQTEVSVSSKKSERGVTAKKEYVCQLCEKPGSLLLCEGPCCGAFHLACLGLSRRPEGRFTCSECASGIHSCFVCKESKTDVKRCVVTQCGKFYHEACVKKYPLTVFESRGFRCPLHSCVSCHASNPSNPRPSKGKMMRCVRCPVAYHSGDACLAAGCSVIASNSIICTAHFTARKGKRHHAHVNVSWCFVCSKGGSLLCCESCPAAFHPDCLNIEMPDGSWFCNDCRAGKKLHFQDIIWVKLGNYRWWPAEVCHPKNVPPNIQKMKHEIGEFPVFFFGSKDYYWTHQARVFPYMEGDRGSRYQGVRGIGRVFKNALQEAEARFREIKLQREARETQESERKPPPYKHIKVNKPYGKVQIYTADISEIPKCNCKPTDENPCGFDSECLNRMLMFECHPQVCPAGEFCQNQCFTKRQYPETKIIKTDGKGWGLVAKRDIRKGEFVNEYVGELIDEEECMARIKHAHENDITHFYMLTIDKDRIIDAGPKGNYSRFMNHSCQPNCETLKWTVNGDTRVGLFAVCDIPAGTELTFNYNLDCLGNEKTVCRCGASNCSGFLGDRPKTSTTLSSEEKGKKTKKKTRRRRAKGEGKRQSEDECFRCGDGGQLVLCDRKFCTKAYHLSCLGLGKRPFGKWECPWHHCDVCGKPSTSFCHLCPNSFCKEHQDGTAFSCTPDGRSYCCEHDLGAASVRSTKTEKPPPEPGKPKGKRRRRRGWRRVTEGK

Activity change, negative = inhibition, inactive:
COc1ccc(-c2nn(-c3ccccc3)cc2C(=O)Nc2ccc(C(=O)O)cc2)cc1 -3.2%, CC(=NO)c1cc(Br)c2cccc3c2c1CC3 -2.86%, Cc1ccc(/C=C2/SC(=O)NC2=S)o1 -13.5%, CC1(C)C2CCC1(C)C(OC(=O)CSc1nc(N)cc(=O)[nH]1)C2 (stereo not drawn) 0.121%, Cc1c(C(=O)c2no[n+]([O-])c2C(=O)c2cnn(C)c2C)cnn1C -0.643%, CCOc1ccc(NC(=O)CN(c2cccc(C(F)(F)F)c2)S(C)(=O)=O)cc1 3.66%, COc1ccc(N/C=C2\CCc3ccccc3C2=O)cc1 -8.24%, COc1ccc(Nc2oc(COc3ccccc3OC)nc2C#N)cc1 0.344%, COc1ccc(NC2=CC(c3cccc(OC)c3)N(c3ccc(OC)cc3)C2=O)cc1 (stereo not drawn) -3.22%, c1coc(CNCCCN2CCOCC2)c1 -2.81%, O=C(CN1CCC(C(=O)c2ccc3c(c2)OCCO3)CC1)NCc1ccccc1 -0.843%, COc1cccc(CN(C)C(=O)c2cc(COc3c(F)cccc3F)on2)c1 1.74%, Cc1ccccc1Nc1nc(N)nc(CSc2nnc3sc4ccccc4n23)n1 5.36%, COc1cc2sc(C)nc2c2ccccc12 -0.927%, Cc1ccc(Cn2c(SCC(=O)N3CC(=O)Nc4ccccc43)nc3ccccc3c2=O)cc1 -2.5%, CCN1CCN(c2ncnc3scc(-c4ccc(OC)cc4)c23)CC1 -10.3%, O=C(O)C1CC(c2ccccc2F)=NO1 (stereo not drawn) -4.43%, Cc1cc(C)cc(-n2c(C)nc3cc(C(=O)O)ccc32)c1 1.21%, O=C(CSc1ccc(Cl)cc1)Nc1cc(-c2nc3ncccc3o2)ccc1Cl -0.517%, COCCCNC1=C(Cl)C(=O)c2ccccc2C1=O -10.6%, CC(C)(C)CN1CCNC(=O)C1CC(=O)N1CCC(C(=O)N2CCOCC2)CC1 (stereo not drawn) 1.16%, CCOc1ccccc1/C=N/NC(=O)c1nnn(-c2nonc2N)c1CN1CCC(C)CC1 -3.55%, CNc1ccc(Br)cc(C(=O)/C=C/c2cccc(OC)c2OC)c1=O -8.99%, COc1cc(/C=C/c2cccc[n+]2C)ccc1OCC(=O)Nc1ccccc1C -0.922%, CC(C)(C)c1cc(C(=O)N/N=C/c2ccncc2)n[nH]1 -2.87%, CC(=O)c1ccc(NC(=S)Nc2cccc3cnccc23)cc1 -1.63%, COC(=O)c1c(NC(=O)C(C)C)sc(C(=O)N2CCOCC2)c1C -0.343%, Cc1ccccc1NC(=S)Nc1cccc2cnccc12 -2.75%, COc1ccc(NC(=S)Nc2cccc3cnccc23)cc1 -4.99%, CN(C)CCC(=O)N1C/C(=C/c2ccccc2)C(=O)/C(=C\c2ccccc2)C1 -5.71%, Cn1ncc(Cl)c1C(=O)Nc1cc(C(F)(F)F)ccc1F -1.47%, COc1ccc(/C=C2/C(=O)N(c3c(F)c(F)c(F)c(F)c3F)N=C2C)cc1 0.848%, O=C(COc1ccc(S(=O)(=O)N2CCCC2)cc1)Nc1ccc(F)cc1 1.47%, O=C(O)CC(C(=O)O)N1C(=O)/C(=C/c2ccc(-c3nc4ccccc4s3)o2)SC1=S (stereo not drawn) -6.38%, O=C(O)COc1ccc(/C=C/C(=O)c2ccc3ccccc3c2)cc1 -9.29%, O=C(CNC(=O)c1ccccc1)Oc1ccc([N+](=O)[O-])cc1 -4.16%, C=CCC1CCCCC1=C(C#N)c1ccccc1 (stereo not drawn) -3.42%, NC1=NC(=Nc2ccc(Br)cc2)c2ccccc21 -5.36%, CC(=O)Nc1ccc(S(=O)(=O)/N=C2/NC(=O)/C(=C\c3ccco3)S2)cc1 -9.65%, Cc1[nH][nH]c(=O)c1C(c1ccc(-c2ccc(Cl)c(C(=O)O)c2)o1)c1c(C)[nH][nH]c1=O -7.88%, Cc1[nH][nH]c(=O)c1C(c1c(C)[nH][nH]c1=O)c1cn(C)c2ccccc12 -2.97%, COc1ccc2c(c1)Cc1sc(NC(=O)c3cccnc3)nc1-2 4.51%, Cc1ccc(N2CN=c3s/c(=C\c4ccccn4)c(=O)n3C2)cc1 -0.608%, Cc1c(-c2cccc(Cl)c2)nc2ccccc2c1C(=O)OC/C(O)=C(\C#N)c1nc2ccccc2[nH]1 -3.82%, COc1ccc(C=C(c2nc3ccccc3s2)c2nc3ccccc3s2)cc1O -9.17%, O=C(NC1CCCc2ccccc21)c1ccccc1OC(F)F (stereo not drawn) 0.349%, O=C1Nc2ccc(S(=O)(=O)NCc3ccco3)c3cccc1c23 0.667%, COc1ccc(NC2CCCN(C(=O)c3ccccc3N3CCOCC3)C2)cc1OC (stereo not drawn) -0.733%, Cn1c(NNC(=O)c2c(F)cccc2F)cc(=O)n(C)c1=O 6%, Cc1[nH][nH]c(=O)c1C(c1ccc(-c2ccccc2C(=O)O)o1)c1c(C)[nH][nH]c1=O -9.78%, Nc1nonc1-c1nc2ccccc2n1CC(=O)N/N=C/c1ccc(-c2ccccc2C(=O)O)o1 -10.2%, O=C(CSc1n[nH]c(-c2ccncc2)n1)Nc1ccc(Cl)c(Cl)c1 -5.23%, Cc1nnc(N/N=C\c2ccc(-c3cccc(C(=O)O)c3)o2)n1N 1.17%, Cc1ccc(-c2ccc(/C=N/NC(=O)CN3CCOCC3)o2)cc1[N+](=O)[O-] -0.384%, O=C(CCN1CCOCC1)NCC1COc2ccccc2O1 (stereo not drawn) 4.15%, COc1cc(CC(=O)NCC2COc3ccccc3O2)cc(OC)c1OC (stereo not drawn) 4.11%, COc1cc(C(=O)NC2CCCc3ccccc32)cc(OC)c1OC (stereo not drawn) -3.18%, CN(C)/C=C1\C=C2C(=O)c3ccccc3N2C1=O -11.9%, Cc1c(C)c2cc(Cl)c(O)c(CN(C)C)c2oc1=O -4.88%, Nc1nonc1C(=O)NCCNC(=O)c1ccccc1F 4.89%, O=C(Nc1cccnc1)c1ccc(COc2ccccc2Cl)o1 -3.23%, CNc1ccc(Br)cc(C(=O)/C=C/c2ccc(OC)cc2)c1=O -11.9%, O=C(CCc1nnc(CCCCc2ccccc2)o1)NC1CCCC1 0.963%, Cc1ccc(-n2nc(C(=O)NCc3ccc(C)o3)c3c4ccccc4n(C)c3c2=O)cc1 -0.692%, CC(C)(C#N)NC(=O)C1CCCN1S(=O)(=O)c1ccc2ccccc2c1 (stereo not drawn) -3.31%, Cc1ccc2cccc(NC3OC(=O)c4ccccc43)c2n1 (stereo not drawn) -5.91%, COc1cc(C(=O)Nn2c(O)c(C3=c4ccccc4=NC3=O)sc2=S)ccc1O 1.57%, CC(=O)N1CCN(c2ccccc2NC(=O)c2ccc3ccccc3c2)CC1 4.94%, CN1CCN(c2ccc(NC(=O)COc3ccc4ccccc4c3)cc2)CC1 6.91%, COc1c(F)c(F)c(C(=O)Nc2cccc(Cl)c2N2CCOCC2)c(F)c1F -1.41%, Nc1c2c(=O)oc(-c3ccccc3)cc2nn1-c1ccccc1 0.608%, Cc1ccccc1-c1ocnc1C(=O)Nc1ccccc1NC(=O)c1ccccn1 -3.59%, O=C(N/N=C/c1cc2c(cc1[N+](=O)[O-])OCO2)c1ccccn1 1.47%, O=C(Nc1cccc(C(F)(F)F)c1)c1cc(-c2ccco2)on1 -0.125%, Cc1cccc(N2CCN(S(=O)(=O)c3c(C)nc4scc(C)n4c3=O)CC2C)c1 (stereo not drawn) 4.46%, O=C(Nc1cc(S(=O)(=O)Nc2ccccc2F)ccc1Cl)c1ccc(F)cc1F -4.71%, CC1CC(C)CN(C(=O)C2CCN(S(=O)(=O)c3cccs3)CC2)C1 (stereo not drawn) -1.91%, Cn1c(=O)c2c(nc(CN3CCc4ccccc4C3)n2CCc2ccccc2)n(C)c1=O -0.06%, Cc1ccccc1-n1nc(C)c2c1N=C1C(Cl)=CC(Cl)=CN1C2c1ccc(C(=O)O)cc1 (stereo not drawn) -5.97%, CC(C)N(Cc1ccccc1)C(=O)C1CCCN(c2ncnc3c2nc2n3CCCCC2)C1 (stereo not drawn) -1.45%, COc1ccc(NC(=O)c2ccc(F)c(F)c2)c2ccccc12 2.95%, c1ccc(-c2cc(-c3ccccc3)n3ncnc3n2)cc1 -0.881%, COCCNC(=O)Cc1c(C)c2c(cc(C)c3c(C)coc32)oc1=O -2.39%, CC1CCN(C(=O)CN(Cc2ccc(Cl)cc2)S(C)(=O)=O)CC1 -3.55%, CCc1ccccc1NC(=O)CSc1nc2n[nH]c(C)c2c(=N)n1-c1cccc(OC)c1 0.33%, CC(NC(=O)COC(=O)c1ccc([N+](=O)[O-])s1)c1ccccc1 (stereo not drawn) -0.22%, CSc1ccccc1NC(=O)CN(C)C(=O)COc1ncnc2ccccc12 4.86%, COCCOC(=O)C1=C(C)NC(C)=C(C(=O)OC(C)C)C1c1cccc([N+](=O)[O-])c1 (stereo not drawn) -0.917%, Nn1cnnc1N/N=C\c1ccc(-c2ccccc2[N+](=O)[O-])o1 -6.2%, Cc1nnc(N/N=C/c2ccc(-c3ccccc3F)o2)n1N -3.53%, CC(C)c1ccc(NC(=S)N2CCCC(c3ccc(F)cc3)=N2)cc1 6.21%, Cc1ccc(NC(=S)N2CCC(NC(=O)c3cccc(F)c3)CC2)cc1 4.83%, COc1ccc(S(=O)(=O)N2CCCC(C(=O)NCCCn3ccnc3)C2)cc1OC (stereo not drawn) -0.379%, CC1CN(c2nc3c(c(=O)n(Cc4ccc(Cl)cc4)c(=O)n3C)n2C)CC(C)O1 (stereo not drawn) 0.136%, O=c1c2c(n3cnnc3n1-c1ccccc1)-c1ccccc1CC21CCCC1 0.452%, N#Cc1cc(-c2ccccc2)nnc1Oc1ccccc1Cl -2.46%, CCN(CC)S(=O)(=O)c1ccc(-c2cn3cc(Cl)ccc3n2)cc1 4.2%, COc1ccc(C(=O)N(Cc2cccs2)C2CCS(=O)(=O)C2)cc1 (stereo not drawn) -0.94%, CCOC(=O)Nc1cc(C(=O)OC)ccc1C -1.18%, O=C(Nc1ccc(Br)cc1)c1ccc(-n2cnnn2)cc1 -2.68%, Cc1cc(C(=O)COc2cccc(-n3cnnn3)c2)c(C)n1-c1ccccc1 -0.173%, O=C(C1CC1)N1CCc2[nH]c3ccccc3c2C1 -2.06%, C=CCn1c(N)c(C(=O)NCC2CCCO2)c2nc3ccccc3nc21 (stereo not drawn) 2.42%, COc1ccccc1NC1C=CS(=O)(=O)C1 (stereo not drawn) -0.449%, CC1CCCC(C)N1C(=O)COC(=O)c1ccc([N+](=O)[O-])o1 (stereo not drawn) -9.53%, COc1ccccc1NC(=O)c1ccccc1NS(=O)(=O)N1CCCC1 -2%, CCN1CCc2nc3ccccc3c(C(=O)Nc3ccc(NC(C)=O)cc3)c2C1 -11.6%, O=C1ON=C(c2ccccc2)/C1=C/c1ccc(O)cc1 -0.931%
